Several values for one entry are separate records, joined by “and”; a condition that tells them apart may be missing. Equal entries are not always repeated. Whole data set: some 2,900 compounds, median “NF-kB SEAP reporter activity, fold change vs agonist alone” near 0.99, cut for the highest 2% near 2.6. This is one part of a sample in which the highest values are shown more often than they occur.
Tests used:
[1] = test system: RAW-Dual; test: NF-kB SEAP reporter activity, fold change vs agonist alone; higher = enhanced NF-kB activity
In short: (§1)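 Reporter activity is given as fold change relative to agonist-alone wells. To measure it, 50 nL of library stock was pin-tooled onto RAW-Dual macrophages (50,000 cells/well, DMEM, 384-well plates), a PRR agonist followed 1 h later, and cells stayed at 37 °C, 5% CO2. Twenty hours on, supernatant was assayed for IRF (QuantiLuc luminescence) and NF-κB (QuantiBlue, 620 nm absorbance), and wells under 70% of agonist-control IncuCyte confluency in both mask sets were marked cytotoxic.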

[2] = test system: RAW-Dual; test: NF-kB SEAP reporter activity, fold change vs agonist alone; cytotoxicity flag (confluency mask): not cytotoxic; higher = enhanced NF-kB activity
In short: as §1

[3] = test system: RAW-Dual; test: NF-kB SEAP reporter activity, fold change vs agonist alone; cytotoxicity flag (confluency mask): cytotoxic (confluency <70% of control); higher = enhanced NF-kB activity
In short: as §1

[4] = library stock concentration (final ~1000-fold dilution): 10 mM, cytotoxicity flag (confluency mask): not cytotoxic, agonist: Imiquimod (TLR7) […]
[5] = library stock concentration (final ~1000-fold dilution): 10 mM, cytotoxicity flag (confluency mask): not cytotoxic, agonist: MPLA (TLR4) […]
[6] = agonist: ODN 1826 (TLR9) 0.5 ug/mL
[7] = agonist: Pam2CSK4 (TLR2/6) 0.1 ug/mL
[8] = agonist: Pam3CSK4 (TLR2/1) 0.1 ug/mL
[9] = library stock concentration (final ~1000-fold dilution): 10 mM, cytotoxicity flag (confluency mask): cytotoxic (confluency <70% of control), agonist: Imiquimod (TLR7) […]
[10] = library stock concentration (final ~1000-fold dilution): 10 mM, cytotoxicity flag (confluency mask): cytotoxic (confluency <70% of control), agonist: MPLA (TLR4) […]

O=C1C2C3CCC(C3)C2C(=O)N1CC1CCCCC1CN1CCN(c2nsc3ccccc23)CC1 (stereo unspecified)
NF-kB SEAP reporter activity [1, 4]: 0.878 | NF-kB SEAP reporter activity [1, 5]: 1.06

O=C1C2C3CCC(C3)C2C(=O)N1CC1CCCCC1CN1CCN(c2nsc3ccccc23)CC1 (stereo unspecified) (library stock concentration (final ~1000-fold dilution): 10 mM)
NF-kB SEAP reporter activity ([2]; agonist: LPS (TLR4) 0.1 ug/mL): 0.728 | NF-kB SEAP reporter activity [2, 6]: 0.931 | NF-kB SEAP reporter activity [2, 7]: 0.983 | NF-kB SEAP reporter activity [2, 8]: 1.07

CC(ONC(=O)c1cc(C(F)(F)F)cc(C(F)(F)F)c1)C(=O)Nc1ccc(Cl)cc1 (stereo unspecified)
NF-kB SEAP reporter activity [1, 4]: 0.98 | NF-kB SEAP reporter activity [1, 5]: 1.4

O=C(Nc1cc(C(F)(F)F)cc(C(F)(F)F)c1)c1cc(Cl)ccc1O (library stock concentration (final ~1000-fold dilution): 10 mM)
NF-kB SEAP reporter activity ([3]; agonist: LPS (TLR4) 0.1 ug/mL): 4.53 and 3.94 | NF-kB SEAP reporter activity [3, 6]: 1.84 and 1.74 | NF-kB SEAP reporter activity [3, 7]: 1.25 and 1.03 | NF-kB SEAP reporter activity [3, 8]: 1.99 and 1.13

Cl.NCCOc1ccc(Cl)cc1C(=O)Nc1ccc([N+](=O)[O-])cc1Cl
NF-kB SEAP reporter activity [1, 4]: 1.31 | NF-kB SEAP reporter activity [1, 5]: 0.949

O=C(Nc1cc(C(F)(F)F)ccc1N1CCCCC1)c1ccncc1 (library stock concentration (final ~1000-fold dilution): 10 mM)
NF-kB SEAP reporter activity ([2]; agonist: LPS (TLR4) 0.1 ug/mL): 0.802 | NF-kB SEAP reporter activity [2, 6]: 0.875 | NF-kB SEAP reporter activity [2, 7]: 0.764 | NF-kB SEAP reporter activity [2, 8]: 0.771

O=C(Nc1ccc([N+](=O)[O-])cc1Cl)c1cc(Cl)ccc1O
NF-kB SEAP reporter activity [1, 4]: 1 | NF-kB SEAP reporter activity [1, 5]: 1.05

Cl.Nc1ccc(Cl)cc1C(=O)C(F)(F)F (library stock concentration (final ~1000-fold dilution): 10 mM)
NF-kB SEAP reporter activity ([2]; agonist: LPS (TLR4) 0.1 ug/mL): 1.2 | NF-kB SEAP reporter activity [2, 6]: 1.04 | NF-kB SEAP reporter activity [2, 7]: 1.01 | NF-kB SEAP reporter activity [2, 8]: 0.971

Cc1oncc1C(=O)Nc1ccc(C(F)(F)F)cc1 (library stock concentration (final ~1000-fold dilution): 10 mM)
NF-kB SEAP reporter activity ([2]; agonist: LPS (TLR4) 0.1 ug/mL): 0.926 | NF-kB SEAP reporter activity [2, 6]: 1.24 | NF-kB SEAP reporter activity [2, 7]: 0.908 | NF-kB SEAP reporter activity [2, 8]: 1.07

O=C(Nc1cc(C(F)(F)F)ccc1C(F)(F)F)c1cc(Br)ccc1O (library stock concentration (final ~1000-fold dilution): 10 mM)
NF-kB SEAP reporter activity ([3]; agonist: LPS (TLR4) 0.1 ug/mL): 2.68 | NF-kB SEAP reporter activity [3, 6]: 1.82 | NF-kB SEAP reporter activity [3, 7]: 0.573 | NF-kB SEAP reporter activity [3, 8]: 0.839

Cl.NCCOc1ccc(Cl)cc1C(=O)Nc1ccc([N+](=O)[O-])cc1Cl (library stock concentration (final ~1000-fold dilution): 10 mM)
NF-kB SEAP reporter activity ([2]; agonist: LPS (TLR4) 0.1 ug/mL): 1.29 | NF-kB SEAP reporter activity [2, 6]: 0.59 | NF-kB SEAP reporter activity [2, 7]: 0.918 | NF-kB SEAP reporter activity [2, 8]: 0.91

O=C(Nc1ccncc1)c1cc([N+](=O)[O-])ccc1Cl (library stock concentration (final ~1000-fold dilution): 10 mM)
NF-kB SEAP reporter activity ([2]; agonist: LPS (TLR4) 0.1 ug/mL): 0.801 | NF-kB SEAP reporter activity [2, 6]: 0.584 | NF-kB SEAP reporter activity [2, 7]: 0.853 | NF-kB SEAP reporter activity [2, 8]: 0.69

O=C(Nc1ccc([N+](=O)[O-])cc1Cl)c1cc(Cl)ccc1O (library stock concentration (final ~1000-fold dilution): 10 mM)
NF-kB SEAP reporter activity ([2]; agonist: LPS (TLR4) 0.1 ug/mL): 6.96 | NF-kB SEAP reporter activity [2, 6]: 0.713 | NF-kB SEAP reporter activity [2, 7]: 0.379 | NF-kB SEAP reporter activity [2, 8]: 0.527

O=C(Nc1cc(C(F)(F)F)ccc1N1CCCCC1)c1ccncc1
NF-kB SEAP reporter activity [1, 4]: 0.957 | NF-kB SEAP reporter activity [1, 5]: 1.01

O=C(Nc1ccncc1)c1cc([N+](=O)[O-])ccc1Cl
NF-kB SEAP reporter activity [1, 4]: 0.837 | NF-kB SEAP reporter activity [1, 5]: 0.684

O=C(Nc1cc(C(F)(F)F)ccc1C(F)(F)F)c1cc(Br)ccc1O
NF-kB SEAP reporter activity [1, 9]: 0.255 | NF-kB SEAP reporter activity [1, 10]: 2.3

Cl.Nc1ccc(Cl)cc1C(=O)C(F)(F)F
NF-kB SEAP reporter activity [1, 5]: 1.24

Cc1oncc1C(=O)Nc1ccc(C(F)(F)F)cc1
NF-kB SEAP reporter activity [1, 4]: 1.24 | NF-kB SEAP reporter activity [1, 5]: 1.15

CC(ONC(=O)c1cc(C(F)(F)F)cc(C(F)(F)F)c1)C(=O)Nc1ccc(Cl)cc1 (stereo unspecified) (library stock concentration (final ~1000-fold dilution): 10 mM)
NF-kB SEAP reporter activity ([2]; agonist: LPS (TLR4) 0.1 ug/mL): 1.45 | NF-kB SEAP reporter activity [2, 6]: 0.913 | NF-kB SEAP reporter activity [2, 7]: 0.239 | NF-kB SEAP reporter activity [2, 8]: 0.6

Cc1c(-c2ccc(C(N)=O)c3[nH]c4cc(C(C)(C)O)ccc4c23)cccc1-n1cnc2ccccc2c1=O
NF-kB SEAP reporter activity [1, 4]: 1.76 | NF-kB SEAP reporter activity [1, 5]: 1.37

Cc1c(-c2ccc(C(N)=O)c3[nH]c4cc(C(C)(C)O)ccc4c23)cccc1-n1cnc2ccccc2c1=O (library stock concentration (final ~1000-fold dilution): 10 mM)
NF-kB SEAP reporter activity ([2]; agonist: LPS (TLR4) 0.1 ug/mL): 1.25 | NF-kB SEAP reporter activity [2, 6]: 1.1 | NF-kB SEAP reporter activity [2, 7]: 0.537 | NF-kB SEAP reporter activity [2, 8]: 0.833

CC(O)C1C(=O)N2C(C(=O)O)=C(SCCNC=N)CC12.O (stereo unspecified)
NF-kB SEAP reporter activity ([1]; library stock concentration (final ~1000-fold dilution): 10 mM water, cytotoxicity flag (confluency mask): not cytotoxic, agonist: Imiquimod (TLR7) […]): 0.896 | NF-kB SEAP reporter activity ([1]; library stock concentration (final ~1000-fold dilution): 10 mM water, cytotoxicity flag (confluency mask): not cytotoxic, agonist: MPLA (TLR4) […]): 1.02

CC(O)C1C(=O)N2C(C(=O)O)=C(SCCNC=N)CC12.O (stereo unspecified) (library stock concentration (final ~1000-fold dilution): 10 mM water)
NF-kB SEAP reporter activity ([2]; agonist: LPS (TLR4) 0.1 ug/mL): 1.41 | NF-kB SEAP reporter activity [2, 6]: 1.16 | NF-kB SEAP reporter activity [2, 7]: 1.23 | NF-kB SEAP reporter activity [2, 8]: 1.07

CCCn1c(NC(=O)c2cccc(C(N)=O)c2)nc2ccccc21 (library stock concentration (final ~1000-fold dilution): 10 mM)
NF-kB SEAP reporter activity ([2]; agonist: LPS (TLR4) 0.1 ug/mL): 0.482 | NF-kB SEAP reporter activity [2, 6]: 0.333 | NF-kB SEAP reporter activity [2, 7]: 0.143 | NF-kB SEAP reporter activity [2, 8]: 0.205

CCCn1c(NC(=O)c2cccc(C(N)=O)c2)nc2ccccc21
NF-kB SEAP reporter activity [1, 4]: 0.36 | NF-kB SEAP reporter activity [1, 5]: 0.54

COc1ccc(N2C(=O)/C(=C/c3ccc([N+](=O)[O-])s3)SC2=S)cc1 (library stock concentration (final ~1000-fold dilution): 10 mM)
NF-kB SEAP reporter activity ([3]; agonist: LPS (TLR4) 0.1 ug/mL): 0.439 | NF-kB SEAP reporter activity [3, 6]: 2.23 | NF-kB SEAP reporter activity [3, 7]: 0.267 | NF-kB SEAP reporter activity [3, 8]: 0.382

COc1ccc(N2C(=O)/C(=C/c3ccc([N+](=O)[O-])s3)SC2=S)cc1
NF-kB SEAP reporter activity [1, 9]: 1.65 | NF-kB SEAP reporter activity [1, 10]: 1.63

From the supplement of paper PMC10037445
